Assay results reported in PubChem BioAssay (NCI).
About 79,000 compounds went through this panel and 15% of them were active in at least one assay; those are over-represented in the sample as a whole. Unmarked numbers belong to inactive results. Calls of active or inactive are those of the source. Rule as the data show it: active = growth inhibition above about 70%; inactive = the rest.

Legend:
[1] = NCI Yeast Anticancer Drug Screen. Data for the rad50 strain (AID 155);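 also: 0% = growth of vehicle-only cultures of the same strain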; conditions: S. cerevisiae rad50 strain growth inhibition; at 50.0 µM; stronger effect = higher value
Outline: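 A DNA repair-deficient yeast mutant serves as the test organism; compound-induced growth inhibition is calculated against vehicle-treated cells.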

[2] = NCI Yeast Anticancer Drug Screen. Data for the mec2-1 strain (AID 157); conditions: S. cerevisiae mec2-1 strain, at 50.0 µM, stronger effect = higher value
Outline: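 mec2-1 yeast strain, carrying an alteration in DNA damage repair or cell cycle control, was exposed to compounds; growth inhibition was measured relative to vehicle-treated controls.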

[3] = NCI Yeast Anticancer Drug Screen. Data for the sgs1 mgt1 strain (AID 161);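 also: 0% = growth of cultures given vehicle only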; conditions: S. cerevisiae sgs1 mgt1 strain, at 50.0 µM, stronger effect = higher value
Outline: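 Yeast cells carrying a defined DNA-repair defect were exposed to test compounds. Growth inhibition was measured relative to vehicle-treated controls.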

[4] = NCI Yeast Anticancer Drug Screen. Data for the cln2 rad14 strain (AID 165);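 also: 0% = growth equal to vehicle treated cultures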; conditions: S. cerevisiae cln2 rad14 strain, at 50.0 µM, stronger effect = higher value
Outline: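 Yeast carrying cln2 and rad14 alterations (cell cycle control and DNA damage repair) were exposed to compounds. Growth inhibition was measured against vehicle-treated controls.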

[5] = NCI Yeast Anticancer Drug Screen. Data for the bub3 strain (AID 167); conditions: S. cerevisiae bub3 mutant strain, at 50.0 µM, stronger effect = higher value
Outline: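 Inhibition values come from growth of compound-treated mutant yeast normalised to vehicle-treated controls.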

[6] = NCI Yeast Anticancer Drug Screen. Data for the mlh1 rad18 strain (AID 175); conditions: S. cerevisiae mlh1 rad18 strain growth inhibition; at 50.0 µM; stronger effect = higher value
Outline: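 Growth inhibition of the yeast strain was measured after compound exposure and expressed relative to vehicle-treated controls. The strain carries defined defects in DNA damage repair.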

Compound	growth inhibition [1]	growth inhibition [2]	growth inhibition [3]	growth inhibition [4] [%]	growth inhibition [5]	growth inhibition [6]
CSc1nc2c(nnn2C2OCC(O)C(O)C2O)c(=O)[nH]1 (centres undefined)	-10.7%	-0.5%	-11.9%	-4.3	-6.1%	6.4%
Cc1c(C(N)=O)c(-c2ccccc2)c(-c2ccccc2)n1Nc1ccccc1	16.9%	-2.65%	13.7%	11.9	-5.05%	23.7%
NC(=O)Nc1ccc2ccccc2c1	8.8%	-9.75%	1.65%	-3.95	-19.8%	-5.25%
O=C(NCCCCCCNC(=O)NCc1ccc(Cl)c(Cl)c1)NCc1ccc(Cl)c(Cl)c1	13.6%	4%	-3.8%	-3.8	-1.9%	16.9%
FC1(F)C(F)(F)C(F)(F)C2(F)C(F)(F)C(F)(F)C(F)(F)C(F)(F)C2(F)C1(F)F (centres undefined)	-25.2%	-21.2%	-17.7%	7.25	-0.8%	-8.5%
CN(C)C(=N)N	-28.9%	6.3%	-27.4%	-21.6	-0.7%	-18.4%
COc1ccc(-c2nnc(-c3nsc4ccccc34)o2)cc1	-12.8%	-31.9%	-21.5%	-2.5	18.5%	-14.1%
COC(=O)/C=C1/Nc2c(N)nc(N)nc2NC1=O	15.1%	8.2%	5.95%	-2.1	-0.9%	3.15%
CC(C)C(=O)OC1CCCCC1Cc1ccccn1 (centres undefined)	21.1%	-3.25%	29.1%	-17	24.1%	-6.8%
CO/N=C1\CC(NC(=O)C(F)(F)F)c2ccsc21 (centres undefined)	11.6%	6.9%	8%	13.3	-2.8%	38.9%
CCOCC/C(C(=O)O)=C(\CC)C(=O)O	9.15%	2.55%	0%	8.7	-22.8%	9.05%
c1ccc2c(c1)SCCCSCCCS2	-4.35%	-4.6%	-5.45%	-9.4	9.15%	-11.4%
S=c1[nH]nc2nc3c4ccccc4c4ccccc4c3nn12	53.7%	22.8%	10.3%	14.2	21.2%	25.7%
O=C1CC2C3CC4(OCCO4)C4C3CC2C14 (centres undefined)	8.25%	2.45%	3%	8.65	2.1%	5.8%
CC1CC(=O)C(CC(=O)O)[C@H]1C(C(=O)C(=O)Nc1cc(Cl)ccc1Cl)[N+](=O)[O-] (some centres undefined)	1.45%	-11.3%	-10.1%	14.7	-13.3%	-2%
O=C1CSc2ccnc(=O)n21	-0.1%	-10%	16.7%	11.1	-9.8%	-8.1%
CC(=O)NCc1cc([N+](=O)[O-])ccc1O	11.6%	2.55%	-0.8%	-6.2	-3.55%	5.05%
O=[N+]([O-])/C(C(Cl)=C(Cl)Cl)=C1\NCCS1	39.7%	25.5%	40.2%	9.7	34.6%	42.3%
CNC(=S)N/N=C(C)\C=N/Nc1ccc(Br)cc1	46.4%	14.1%	34.7%	-18.9	21.2%	25.9%
Clc1ccccc1C(Nc1nc2ccccc2s1)Nc1nc2ccccc2s1	13.3%	0.8%	-10.9%	4.65	-2%	17.4%

Compound	growth inhibition [1]	growth inhibition [2]	growth inhibition [3]	growth inhibition [4] [%]	growth inhibition [5]	growth inhibition [6]
CCOC(=O)C1(C)CCCCC1=O (centres undefined)	7.45%	-6.55%	3.2%	7.95	5.9%	2.95%
COC(=O)/C=C/c1ccc(OC(C)=O)c(OC)c1	-1.9%	3.55%	-13.6%	-19.1	16.6%	-4.9%
O=C1NC2(CCCC2)C(=O)N2CCCC12 (centres undefined)	-8.65%	-17.6%	17.7%	-5.75	0.3%	27.2%
C=C1C(=O)OC2/C=C(\C)CC/C=C(/C=O)C(OC(=O)C(C)C)C(O)C12 (centres undefined)	-12.2%	-55.4%	17.6%	-7.25	-42.1%	-31.6%
O=c1[nH]c(=S)[nH]n1C(=S)n1[nH]c(=S)[nH]c1=O	5.35%	-2.65%	8.7%	-7.8	13.1%	9.6%
Cc1cc(N=C2C=CC(=O)C=C2)ccc1O	40.5%	21.6%	30.4%	10.2	15.9%	25.6%
CN(C)c1ccc(Cc2ccc(N(C)C)c3cccnc23)c2ncccc12	-5.45%	-9.65%	13.7%	-13.4	12.3%	1.4%
CC(=O)N1CC(C)(C)c2c(C)c(O)c(C)c(C)c21	-16.1%	-22.3%	-15.4%	17.1	8.45%	0.3%
CCCCCCCCCCCCCCCCCCCCCCCCC(O)C(=O)O (centres undefined) (tested in a mixture with another compound)	-33%	-31.4%	-2.4%	-23.2	7.7%	-0.45%
CCOc1ccc(/C=C\C(=O)O)cc1	-1.9%	-19.6%	8.5%	-5.75	1.25%	1.55%
CC(=O)c1cccc(NC(=O)Oc2ccc(C(=O)OCc3ccccc3)cc2)c1	71.2% (active)	88.9% (active)	80.7% (active)	42.8	92.2% (active)	92.9% (active)
O=C1NC(=O)c2ccc(Br)c3cccc1c23	17.9%	18.9%	16.1%	21.6	19.9%	1.75%
Cc1cc(Cl)nc2ccc([N+](=O)[O-])cc12	5.35%	6.3%	-5.35%	-18.1	14.2%	5.5%
COc1ccc2c3c(n(Cc4ccccc4)c(=O)c2c1)-c1cc(OC)c(OC)cc1C3C (centres undefined)	36.1%	-21.7%	-1.25%	-26.6	-20.4%	23.1%
CC(NN(C)C(=S)Nc1ccccc1)c1ccccn1 (centres undefined)	-6.7%	-7.15%	-9.15%	-10.8	-4.75%	-0.1%
C(/C=C/c1ccccc1)=Nc1ccc2c(c1)Cc1ccccc1-2	0.4%	-0.35%	-25.8%	-27.9	-15.8%	9.9%
Cc1ccccc1NC(=O)CC(=O)N1N=C(N(CCC#N)c2ccccc2Cl)CC1c1ccccc1 (centres undefined)	4.1%	-10%	-39.3%	16.4	-10.1%	-8.3%
COc1ccc(C2CC(=O)NC2=O)cc1OC (centres undefined)	4.8%	17.4%	-6.55%	-12.2	1.8%	-5.65%
COC(=O)CN(c1ccc(C#N)c2ccccc12)S(=O)(=O)c1ccccc1	32.4%	-2.35%	3.7%	-4.9	4.25%	1.45%
